From PubChem BioAssay
U2OS ROS induce = raises reactive oxygen species in U2OS cancer cells; 46,000 tested, 2% active; ROS induction (% of piperlongumine), % at 10 µM; U2OS ROS induction, H2DCF-DA fluorescence; in the data active means ROS induction above about 79%, passing the limit was not always enough;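 further: 0% = DMSO vehicle median and 100% = reference compound median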
YB-1 expression = YB-1 expression inhibition | AID 434959 | U2OS, qRT-PCR YB-1 vs CDIP delta delta Cp, 16 h; stronger effect = higher value; zero = DMSO, each unit about twofold | 30,000 tested, 0.37% active | delta delta Cp (YB-1 minus CDIP) (concentration not given with the values);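 active means delta delta Cp rounded down to an integer at or above 3, about 3 SD of DMSO wells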;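 further: higher means less YB-1 transcript or more CDIP transcript relative to DMSO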
The depositor's hits bear a star; u = inconclusive; x = no result given. Only some compounds are listed: those with a hit (about 2.1% of all), similar ones and a draw of the others.

SMILES	U2OS ROS induce	YB-1 expression
COc1ccc(OC)c(S(=O)(=O)N(C)CC(=O)N2CCOCC2)c1	-13	x
COc1cc(OC)c(NC(=O)CN(C)S(=O)(=O)c2ccc(C)cc2)cc1Cl	1	x
C[C@H]1CN([C@@H](C)CO)C(=O)c2cccc(NC(=O)Nc3cccc4ccccc34)c2O[C@@H]1CN(C)S(=O)(=O)c1ccc(F)cc1	151*	-0.56
COc1ccc(S(=O)(=O)N(C)CC(=O)Nc2ccccc2OC)cc1Cl	-11	x
COCCOC(=O)N1C(=O)[C@@]2(c3cc(C#CC4=CCCCC4)ccc31)[C@H](C(=O)N1CCN(c3ncccn3)CC1)[C@H]1C(=O)O[C@H](c3ccccc3)[C@H](c3ccccc3)N1[C@@H]2c1ccccc1OCCO	128*	-0.5
C[C@H]1CN([C@@H](C)CO)C(=O)Cc2cc(NS(=O)(=O)c3cn(C)cn3)ccc2O[C@@H]1CN(C)Cc1ccc(Oc2ccccc2)cc1	-7	0.53
CC(C)(C)c1ccc(C(=O)N(CC#N)CC#N)cc1	-8	x
Cc1noc(C)c1S(=O)(=O)Nc1ccc2c(c1)C(=O)N([C@H](C)CO)C[C@H](C)[C@@H](CN(C)Cc1ccc(Cl)c(Cl)c1)O2	72	-0.026
COc1ccc(C(=O)NCc2cccnc2)cc1C(=O)NCc1cccnc1	-3	-0.097
CCOC(=O)c1cnc2c(-c3ccccc3)cnn2c1C	45	x
C[C@@H]1CN([C@@H](C)CO)C(=O)Cc2cc(NS(=O)(=O)c3cn(C)cn3)ccc2O[C@@H]1CN(C)S(C)(=O)=O	109*	-0.79
COc1ccc([Si](C)(C)[C@H]2[C@H](CCO)O[C@@]3(C(=O)N(Cc4cccc(NC(C)=O)c4)c4ccccc43)[C@@H]2C)cc1	u	0.29
CO[C@H]1C[C@@H]2CC[C@@H](C)[C@@](O)(O2)C(=O)C(=O)N2CCCC[C@H]2C(=O)O[C@H]([C@H](C)C[C@@H]2CC[C@@H](O)[C@H](OC)C2)CC(=O)[C@H](C)/C=C(\C)[C@@H](O)[C@@H](OC)C(=O)[C@H](C)C[C@H](C)/C=C/C=C/C=C\1C	98*	1
CC(=O)c1cccc(NC(=O)CSc2nc(N3CCCCC3)nc(N3CCCCC3)n2)c1	20	x
CN(C)CCCNC(=O)[C@@]1(c2ccc([N+](=O)[O-])cc2)CC(=O)N(C2CCCCC2)[C@@H]1c1ccc(CO)cc1I	31	0.15
C[C@@H]1CCCCO[C@H](CN(C)S(=O)(=O)c2ccccc2)[C@@H](C)CN([C@H](C)CO)C(=O)c2cc(NC(=O)Nc3ccc(C(F)(F)F)cc3)ccc2O1	80*	0.063
CC12C=CC(=O)C=C1CCC1C2=CCC2(C)C1CC[C@@H]2C(=O)CN1CCN(c2cc(N3CCCC3)nc(N3CCCC3)n2)CC1 (stereo partly drawn)	174*	-0.24
COC(=O)Cn1c(=N)n(C)c2ccccc21	13	x
CC1=C(C(=O)OCc2ccccc2)C(c2cccc(O)c2)C2=C(CC(c3ccccc3)CC2=O)N1 (stereo not drawn)	183*	x
COc1cc(CO)ccc1OCC(=O)Nc1ccccc1F	-2	x
CCCC(=O)N1CCC(c2ccc(OC)cc2)=N1	-1	x
O=c1c2ccccc2[nH]c(=S)n1CC1COc2ccccc2O1 (stereo not drawn)	7	x
COc1ccc(CCNC(=O)[C@@]2(Sc3ccc(C)cc3)CC(=O)N(C3CCCCC3)[C@@H]2c2ccc(CO)cc2I)cc1	160*	-0.11
CC(C)NC(=O)Nc1ccc2c(c1)CC(=O)N([C@@H](C)CO)C[C@H](C)[C@H](CN(C)C(=O)Nc1ccccc1)O2	79*	-0.27
COc1ccc(S(=O)(=O)N(C)C[C@H]2Oc3ccc(NC(=O)Nc4ccc(F)cc4)cc3C(=O)N([C@H](C)CO)C[C@@H]2C)cc1	38	-0.33
SMILES	U2OS ROS induce	YB-1 expression
Cc1ccccc1C(=O)NCCC(C)C	3	x
CCC(C(=O)NC1CCCC1)n1c(SCc2ccc(C)cc2)nc2ccncc21 (stereo not drawn)	53	x
CCCOC(=O)COc1ccc2c(=O)c(-c3ccccc3OC)coc2c1	236*	x
CCc1ccc2c(c1)=C(c1[nH]c(=S)[nH]c1O)C(=O)N=2	124*	0.24
COc1ccc2oc(=O)c3c(c2c1)CC(C(F)(F)F)S3 (stereo not drawn)	8	x
Cc1ccc(C(=O)CSc2nc(C)nc3sc4c(c23)CCCC4)cc1	5	x
Cc1ccc2nc(Nc3nc(CSc4nc5ccccc5s4)cc(=O)[nH]3)nc(C)c2c1	166*	x
Cc1noc(C)c1NC(=O)Nc1ccc2c(c1)CC(=O)N([C@@H](C)CO)C[C@H](C)[C@H](CN(C)Cc1ccc3c(c1)OCO3)O2	124*	0.35
COc1ccc(-c2n[nH]c(=S)n2-c2ccccc2)cc1OC	3	x
C[C@H]1CN([C@@H](C)CO)C(=O)c2cccc(NC(=O)CCCCCC(=O)Nc3ccccc3N)c2O[C@@H]1CN(C)Cc1ccc(-c2ccccc2)cc1	91*	-0.16
CCCc1c(C(=O)NCc2ccc3c(c2)OCO3)cnn1-c1ccccc1	4	x
COc1ccc(/C=C2\Sc3ccccc3NC2=O)cc1	6	x
COC(=O)c1c(NC(=O)C2CC(=O)NN2Cc2ccccc2)sc2c1CCC(C)C2 (stereo not drawn)	40	x
Cc1ccc(-n2c(=O)c3c(C)c(C(=O)N(C)C)sc3n(Cc3ccc(F)cc3Cl)c2=O)cc1C	19	x
C[C@@H]1CCCCO[C@@H](CN(C)Cc2ccccc2)[C@@H](C)CN([C@H](C)CO)C(=O)c2cc(NC(=O)c3ccccc3)ccc2O1	184*	0.084
Cc1cc(C)c(C2C(C#N)=C(N)Oc3n[nH]c(C)c32)cc1COc1ccccc1Cl (stereo not drawn)	22	x
O=C(O)c1cccc(Nc2nc(Nc3ccccc3)nc(N3CCCC3)n2)c1	150*	x
COC(=O)C1=C(C)NC2=C(C(=O)CC(c3ccccc3)C2)C1c1ccccc1OC(C)C (stereo not drawn)	46	-0.15
C[C@@H]1CN([C@H](C)CO)C(=O)c2cccc(NC(=O)CCCCCC(=O)Nc3ccccc3N)c2O[C@@H]1CN(C)Cc1ccc(C(F)(F)F)cc1	57	0.22
CC1(C)CC(=O)C2=C(C1)N(Cc1ccco1)C(=O)NC2(C(F)(F)F)C(F)(F)F	3	-0.25
CCOC(=O)CC(N)c1cccc(O)c1 (stereo not drawn)	-4	x
Brc1ccccc1OCC1CCCN2CCCCC12 (stereo not drawn)	2	x
COC(=O)Nc1c(C)cc(C)cc1C	-9	x
Cc1noc(C)c1NC(=O)Nc1ccc2c(c1)C(=O)N([C@H](C)CO)C[C@H](C)[C@@H](CN(C)Cc1ccc(Cl)c(Cl)c1)OCCCC[C@@H](C)O2	10	6.1*
COC(=O)C1=C(C)Nc2ncnn2C1c1ccc(OCC(=O)N2CCOCC2)c(OC)c1 (stereo not drawn)	41	x
CC1CC(C)CN(CCCNC(=O)Cn2c3ccccc3c3cn[nH]c(=O)c32)C1 (stereo not drawn)	-2	x
